Laboratory results as given in PubChem BioAssay (Tox21).
Where “and” joins values, the source holds several entries; their conditions need not be identical. Identical values can stand only once. Records with an inconclusive call do not appear. Calls of active or inactive are those of the source. Calls come from the whole dose curve; as a rule, active = well fitted curve in the direction sought with a large enough effect in the repeat runs; inconclusive = weak or mixed curves; inactive = no such curve, though single readings can be large; an effect the other way counts as inactive or inconclusive.

Experiments:
[1] = qHTS RealTime-Glo MT Cell Viability Assay in HepG2 cells - 40 hour (AID 1224870); note: nearly all actives have a fitted effect of over 50% in size; note: potency is the fitted concentration of half-maximal effect
Outline: (§1)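 HepG2 cells mixed with RealTime-Glo MT reagents (NanoLuc plus cell-permeant prosubstrate) were seeded at 600 cells/well, incubated 5 h at 37 C/5% CO2, then pinned with compounds in DMSO; nonlytic luminescence tracked viability during 40 h treatment.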

[2] = A CellTox Green Cytotoxicity Assay to monitor cytotoxicity in HEK293 cells - 40 hour (AID 1224871); note: nearly all actives have a fitted effect of over 45% in size; note: potency is the fitted concentration of half-maximal effect
Outline: (§2)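 Cytotoxicity was tracked continuously in HEK293 cells by a DNA-binding dye excluded from viable cells. Compounds were transferred in DMSO 5 h after seeding; fluorescence was recorded at intervals up to 40 h.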

[3] = qHTS RealTime-Glo MT Cell Viability Assay in HEK293 cells - 16 hour (AID 1224872); note: nearly all actives have a fitted effect of over 50% in size; note: potency is the fitted concentration of half-maximal effect
Outline: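 Nonlytic real-time viability readout: viable cells convert prosubstrate to NanoLuc substrate, giving luminescence proportional to live cell number. HEK293, 600 cells/well, compound added after 5 h, continuous culture at 37 C.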

[4] = qHTS RealTime-Glo MT Cell Viability Assay in HepG2 cells - 8 hour (AID 1224873); note: nearly all actives have a fitted effect of over 55% in size
Outline: as §1

[5] = qHTS RealTime-Glo MT Cell Viability Assay in HEK293 cells - 40 hour (AID 1224874); details: RealTime-Glo luminescence; max response: hits give low values; note: nearly all actives have a fitted effect of over 50% in size; note: potency is the fitted concentration of half-maximal effect
Outline: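 Nonlytic bioluminescent viability monitoring. HEK293 at 600 cells/well with reagent; 5 h settle; compound transfer by pintool; plates held at 37 C and read at set time points.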

[6] = A CellTox Green Cytotoxicity Assay to monitor cytotoxicity in HEK293 cells - 24 hour (AID 1224875); note: nearly all actives have a fitted effect of over 45% in size; note: potency is the fitted concentration of half-maximal effect
Outline: as §2

[7] = A CellTox Green Cytotoxicity Assay to monitor cytotoxicity in HepG2 cells - 16 hour (AID 1224876); note: nearly all actives have a fitted effect of over 45% in size; note: potency is the fitted concentration of half-maximal effect
Outline: (§3)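 Real-time, homogeneous cytotoxicity readout: dead-cell DNA staining by CellTox Green in HepG2 monolayers, fluorescence measured at timed intervals up to 40 h of continuous compound exposure.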

[8] = qHTS RealTime-Glo MT Cell Viability Assay in HepG2 cells - 32 hour (AID 1224877); note: nearly all actives have a fitted effect of over 55% in size; note: potency is the fitted concentration of half-maximal effect
Outline: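 Luminescence read-out: viable HepG2 cells reduce a prosubstrate to a NanoLuc substrate, giving a signal proportional to live cell number. Reads taken at 0, 8, 16, 24, 32 and 40 h of compound exposure at 37 C.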

[9] = A CellTox Green Cytotoxicity Assay to monitor cytotoxicity in HepG2 cells - 24 hour (AID 1224878); note: nearly all actives have a fitted effect of over 45% in size; note: potency is the fitted concentration of half-maximal effect
Outline: as §3

[10] = A CellTox Green Cytotoxicity Assay to monitor cytotoxicity in HepG2 cells - 40 hour (AID 1224879); note: nearly all actives have a fitted effect of over 40% in size; note: potency is the fitted concentration of half-maximal effect
Outline: as §3
% is set by controls: 0 for no effect and ±100 for the full control effect.

CCN1CCC[C@H]1CNC(=O)c1cc(S(N)(=O)=O)ccc1OC
inactive: Potency [1] | Potency [2] | Potency [3] | Potency [4] | max response [5] -3.58% | Potency [6] | Potency [7] | Potency [8] | Potency [9] | Potency [10]

OCCOc1ccc(OCCO)cc1
inactive: Potency [1] | Potency [2] | Potency [3] | Potency [4] | max response [5] 19.3% | Potency [6] | Potency [7] | Potency [8] | Potency [9] | Potency [10]

CCO/C([O-])=N/c1c[n+](N2CCOCC2)no1
inactive: Potency [1] | Potency [2] | Potency [3] | Potency [4] | Potency [6] | Potency [7] | Potency [8] | Potency [9] | Potency [10]

NC(=O)Nc1ccccc1
inactive: Potency [1] | Potency [2] | Potency [3] | Potency [4] | Potency [6] | Potency [7] | Potency [8] | Potency [9] | Potency [10]

CCC=O
inactive: Potency [1] | Potency [2] | Potency [3] | Potency [4] | Potency [7] | Potency [8] | Potency [9] | Potency [10]

CCCN(CCC)CCc1cccc2c1CC(=O)N2
inactive: Potency [1] | Potency [2] | Potency [3] | Potency [4] | Potency [6] | Potency [7] | Potency [8] | Potency [9] | Potency [10]

COc1ccccc1OCC(O)CN1CCN(CC(=O)Nc2c(C)cccc2C)CC1 (stereo unspecified)
inactive: Potency [1] | Potency [2] | Potency [3] | Potency [4] | Potency [7] | Potency [8] | Potency [9] | Potency [10]

NC(CSCC(=O)O)C(=O)O (stereo unspecified)
inactive: Potency [1] | Potency [2] | Potency [3] | max response [5] 7.24% | Potency [6] | Potency [7] | Potency [8] | Potency [9] | Potency [10]

FC(F)OC(Cl)C(F)(F)F (stereo unspecified)
inactive: Potency [1] | Potency [2] | Potency [3] | Potency [4] | Potency [6] | Potency [7] | Potency [8] | Potency [9] | Potency [10]

CCc1ccc(O)c(OC)c1
inactive: Potency [1] | Potency [2] | Potency [3] | max response [5] 4.24% | Potency [6] | Potency [7] | Potency [8] | Potency [9] | Potency [10]

COC(=O)CC(C)=O
inactive: Potency [1] | Potency [2] | Potency [3] | Potency [4] | Potency [6] | Potency [7] | Potency [8] | Potency [9] | Potency [10]

O=C1CCCCCCCCCCCN1
inactive: Potency [1] | Potency [2] | Potency [3] | Potency [4] | max response [5] 0.14% and 1.61% | Potency [7] | Potency [8] | Potency [9] | Potency [10]

Cc1sccc1Br
inactive: Potency [1] | Potency [2] | Potency [3] | Potency [4] | max response [5] 6.36% | Potency [7] | Potency [8] | Potency [9] | Potency [10]

FC1(F)C(F)(F)C(F)(F)C2(F)C(F)(F)C(F)(F)C(F)(F)C(F)(F)C2(F)C1(F)F (stereo unspecified)
inactive: Potency [1] | Potency [2] | Potency [3] | Potency [4] | max response [5] 1.37% | Potency [7] | Potency [8] | Potency [9] | Potency [10]

C=C1CC[C@H]2C[C@@H]1C2(C)C
inactive: Potency [1] | Potency [2] | Potency [3] | Potency [4] | max response [5] 5.42% | Potency [7] | Potency [8] | Potency [9] | Potency [10]

CN(C)CCCSc1ccccc1NC(=O)/C=C/c1ccccc1
inactive: Potency [1] | Potency [3] | Potency [4] | max response [5] -11.2% | Potency [8]
active: Potency [2] 19 µM | Potency [7] 21.3 µM | Potency [9] 19 µM | Potency [10] 19 µM

CCCCCCOC(=O)CCCCC(=O)OCCCCCC
inactive: Potency [1] | Potency [2] | Potency [3] | max response [5] 7.23% | Potency [6] | Potency [7] | Potency [8] | Potency [9] | Potency [10]

CN(C)CCCN1c2ccccc2CCc2ccc(Cl)cc21
active: Potency [1] 43.6 µM | Potency [2] 49 µM and 26.8 µM | Potency [3] 43.6 µM | Potency [5] 34.7 µM and 21.3 µM | Potency [6] 49 µM and 23.9 µM | Potency [7] 54.9 µM and 21.3 µM | Potency [8] 49 µM and 23.9 µM | Potency [9] 38.9 µM and 23.9 µM | Potency [10] 34.7 µM and 23.9 µM

C[N+](C)(C)CC(O)CC(=O)[O-] (stereo unspecified)
inactive: Potency [1] | Potency [2] | Potency [3] | Potency [4] | max response [5] -3.45% | Potency [7] | Potency [8] | Potency [9] | Potency [10]

C=C(C)CS(=O)(=O)O
inactive: Potency [1] | Potency [2] | Potency [3] | Potency [4] | max response [5] -0.0402% | Potency [7] | Potency [8] | Potency [9] | Potency [10]

N#Cc1ccc(C2CCCc3cncn32)cc1 (stereo unspecified)
inactive: Potency [1] | Potency [2] | Potency [3] | Potency [4] | max response [5] 8.46% | Potency [7] | Potency [8] | Potency [9] | Potency [10]

CCOC(=O)C(=O)OCC
inactive: Potency [1] | Potency [2] | Potency [3] | Potency [4] | Potency [6] | Potency [7] | Potency [8] | Potency [9] | Potency [10]

Cc1ccc(Cl)cc1Cl
inactive: Potency [1] | Potency [2] | Potency [3] | Potency [4] | max response [5] 13.6% | Potency [7] | Potency [8] | Potency [9] | Potency [10]

N=c1nc(N2CCCCC2)cc(N)n1O
inactive: Potency [1] | Potency [2] | Potency [3] | Potency [4] | max response [5] -2.32% | Potency [7] | Potency [8] | Potency [9] | Potency [10]
